Measurements from the supplement of paper PMC9262897, “Low-cost anti-mycobacterial drug discovery using engineered E. coli” (Nature Communications, 2022).
Counter-ions that a name gives are not always drawn. ± gives the standard deviation of the averaged measurements.

Experiments:
Assay in all cases: growth (OD600 after 10 h); higher = more growth (less inhibition)
[1] = system: E. coli TESEC Alr+ wild-type control; conditions: compound 0.1 mM; raw OD600 reference: median of DMSO wells 0.241, cell-free background 0.041
Experimental: (§1)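 TESEC Mtb Alr E. coli, or the Alr+ wild-type control, in 384-well plates with Prestwick library compounds at 0.1 mM and 1% DMSO, across arabinose induction levels of 1E3 to 1E7 nM. Growth is read as OD600 after 10 h at 37 °C in triplicate biological replicates.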

E. coli TESEC Mtb Alr [2] = conditions: compound 0.1 mM
Experimental: as §1

E. coli TESEC Mtb Asd = conditions: compound 0.1 mM
Experimental: (§2)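 TESEC E. coli strains in which the native enzyme is deleted and replaced by arabinose-inducible Mtb Asd, DapB, CysH or TrpD, each grown in its selective medium. Strains were screened against the Prestwick library at 0.1 mM and 1% DMSO in 384-well format at low and high arabinose induction. Growth is read as OD600 after 10 h in triplicate.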

E. coli TESEC Mtb DapB = conditions: compound 0.1 mM
Experimental: as §2

[3] = system: E. coli TESEC Alr+ wild-type control; conditions: compound 0.1 mM; raw OD600 reference: median of DMSO wells 0.49, cell-free background 0.052
Experimental: (§3)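 TESEC Mtb Alr E. coli (ΔaraC ΔtolC ΔentC Δalr ΔdadX, arabinose-inducible Mtb Alr) or the Alr+ wild-type control strain, grown in defined M9-fructose medium without D-alanine in 96-well plates with Prestwick library compounds at 0.1 mM and 1% DMSO. Low Alr induction is 0.1 µM arabinose and high induction is 10 mM arabinose.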

E. coli TESEC Mtb Alr [4] = conditions: compound 0.1 mM; remark: listed apart in the source
Experimental: as §3

[5] = arabinose 1000 nM, raw OD600 reference: median of DMSO wells 0.294, cell-free background 0.041
[6] = arabinose 10000 nM, raw OD600 reference: median of DMSO wells 0.264, cell-free background 0.041
[7] = arabinose 100000 nM, raw OD600 reference: median of DMSO wells 0.201, cell-free background 0.041
[8] = arabinose 1000000 nM, raw OD600 reference: median of DMSO wells 0.193, cell-free background 0.041
[9] = arabinose 10000000 nM, raw OD600 reference: median of DMSO wells 0.146, cell-free background 0.041
[10] = arabinose induction (level): High, raw OD600 reference: median of DMSO wells 0.331, cell-free background 0.041
[11] = arabinose induction (level): Low, raw OD600 reference: median of DMSO wells 0.417, cell-free background 0.041
[12] = arabinose induction (level): High, raw OD600 reference: median of DMSO wells […], cell-free background 0.041
[13] = arabinose induction (level): Low, raw OD600 reference: median of DMSO wells 0.227, cell-free background 0.041
[14] = arabinose 100 nM, raw OD600 reference: median of DMSO wells 0.413, cell-free background 0.052
[15] = arabinose 10000000 nM, raw OD600 reference: median of DMSO wells […], cell-free background 0.052

Structure (SMILES) | growth [1] | growth (E. coli TESEC Mtb Alr [2]; [5]) | growth (E. coli TESEC Mtb Alr [2]; [6]) | growth (E. coli TESEC Mtb Alr [2]; [7]) | growth (E. coli TESEC Mtb Alr [2]; [8]) | growth (E. coli TESEC Mtb Alr [2]; [9]) | growth (E. coli TESEC Mtb Asd; [10]) | growth (E. coli TESEC Mtb Asd; [11]) | growth (E. coli TESEC Mtb DapB; [12]) | growth (E. coli TESEC Mtb DapB; [13]) | growth [3] | growth (E. coli TESEC Mtb Alr [4]; [14]) | growth (E. coli TESEC Mtb Alr [4]; [15])
CCc1cccc2c3c([nH]c12)C(CC)(CC(=O)O)OCC3 (stereo unspecified) [Etodolac] | 0.24 ± 0.0076 | 0.272 ± 0.0061 | 0.264 ± 0.01 | 0.162 ± 0.0052 | 0.147 ± 0.004 | 0.1376 ± 0.00061 | 0.276 ± 0.027 | 0.267 ± 0.017 | 0.195 ± 0.0073 | 0.261 ± 0.033 | 0.415 ± 0.021 | 0.409 ± 0.011 | 0.264 ± 0.013
CC(C)NCC(O)c1ccc(O)c(O)c1 (single isomer, unassigned; (-)) [(-)-Isoproterenol hydrochloride] | 0.236 ± 0.0036 | 0.289 ± 0.0076 | 0.278 ± 0.015 | 0.184 ± 0.02 | 0.199 ± 0.004 | 0.143 ± 0.0042 | 0.281 ± 0.052 | 0.392 ± 0.03 | 0.191 ± 0.014 | 0.23 ± 0.035 | 0.539 ± 0.066 | 0.4345 ± 0.003 | 0.32 ± 0.02
CCN(CC)Cc1cc(Nc2ccnc3cc(Cl)ccc23)ccc1O [Amodiaquin dihydrochloride dihydrate] | 0.16 ± 0.0068 | 0.229 ± 0.0059 | 0.269 ± 0.003 | 0.181 ± 0.0097 | 0.102 ± 0.0085 | 0.203 ± 0.0054 | 0.179 ± 0.011 | 0.387 ± 0.051 | 0.209 ± 0.017 | 0.28 ± 0.06 | 0.527 ± 0.047 | 0.4131 ± 0.00099 | 0.322 ± 0.0054
CN(C)CCN(Cc1cccs1)c1ccccn1 [Methapyrilene hydrochloride] | 0.216 ± 0.0071 | 0.281 ± 0.012 | 0.252 ± 0.007 | 0.224 ± 0.024 | 0.165 ± 0.0065 | 0.143 ± 0.0051 | 0.257 ± 0.024 | 0.41 ± 0.059 | 0.175 ± 0.0071 | 0.193 ± 0.0062 | 0.644 ± 0.021 | 0.402 ± 0.011 | 0.332 ± 0.011
N=C(N)NC(=O)c1nc(Cl)c(N)nc1N [Amiloride hydrochloride dihydrate] | 0.236 ± 0.012 | 0.291 ± 0.021 | 0.257 ± 0.003 | 0.255 ± 0.016 | 0.181 ± 0.0048 | 0.15 ± 0.0063 | 0.387 ± 0.036 | 0.428 ± 0.033 | 0.203 ± 0.0053 | 0.278 ± 0.035 | 0.497 ± 0.071 | 0.407 ± 0.014 | 0.392 ± 0.015
Clc1ccc(Nc2nnc(Cc3ccncc3)c3ccccc23)cc1 [Vatalanib] | 0.104 ± 0.031 | 0.0967 ± 0.038 | 0.0476 ± 0.003 | 0.0763 ± 0.0031 | 0.0489 ± 0.0002 | 0.0787 ± 0.0014 | 0.112 ± 0.017 | 0.0893 ± 0.021 | 0.203 ± 0.081 | 0.15 ± 0.015 | 0.514 ± 0.0082 | 0.303 ± 0.17 | 0.0605 ± 0.0043
CCCCC(CC)CNC(=N)NC(=N)NCCCCCCNC(=N)NC(=N)NCC(CC)CCCC (stereo unspecified) [Alexidine dihydrochloride] | 0.0519 ± 0.0017 | 0.0821 ± 0.0028 | 0.0849 ± 0.0013 | 0.0842 ± 0.0022 | 0.0553 ± 0.0016 | 0.0814 ± 0.004 | 0.0536 ± 0.00095 | 0.0584 ± 0.0047 | 0.0749 ± 0.029 | 0.071 ± 0.014 | 0.0485 ± 0.0022 | 0.0695 ± 0.012 | 0.0779 ± 0.013
Nc1nnc(-c2cccc(Cl)c2Cl)c(N)n1 [Lamotrigine] | 0.14 ± 0.0084 | 0.206 ± 0.028 | 0.203 ± 0.0052 | 0.216 ± 0.014 | 0.21 ± 0.0054 | 0.179 ± 0.0078 | 0.236 ± 0.025 | 0.168 ± 0.019 | 0.213 ± 0.015 | 0.132 ± 0.0074 | 0.46 ± 0.021 | 0.413 ± 0.029 | 0.386 ± 0.029
COC(=O)C1=C(C#N)NC(C)=C(C(=O)OC(C)C)C1c1cccc([N+](=O)[O-])c1 (stereo unspecified) [Nilvadipine] | 0.148 ± 0.0031 | 0.203 ± 0.014 | 0.2569 ± 0.001 | 0.164 ± 0.014 | 0.0883 ± 0.002 | 0.149 ± 0.033 | 0.16 ± 0.0063 | 0.325 ± 0.029 | 0.208 ± 0.019 | 0.214 ± 0.015 | 0.212 ± 0.16 | 0.429 ± 0.0067 | 0.06 ± 0.0039
NC[C@H]1CC[C@H](C(=O)O)CC1 [Tranexamic acid] | 0.254 ± 0.0017 | 0.293 ± 0.0074 | 0.282 ± 0.0046 | 0.215 ± 0.031 | 0.186 ± 0.002 | 0.141 ± 0.0029 | 0.381 ± 0.056 | 0.446 ± 0.026 | 0.188 ± 0.011 | 0.214 ± 0.018 | 0.456 ± 0.04 | 0.411 ± 0.0076 | 0.349 ± 0.0049
COc1cc2nc(N3CCN(C(=O)C4COc5ccccc5O4)CC3)nc(N)c2cc1OC (stereo unspecified) [Doxazosin mesylate] | 0.054 ± 0.0033 | 0.047 ± 0.002 | 0.0476 ± 0.00044 | 0.0463 ± 0.0012 | 0.04047 ± 5.8e-05 | 0.0449 ± 0.0026 | 0.092 ± 0.023 | 0.0521 ± 0.004 | 0.194 ± 0.015 | 0.208 ± 0.038 | 0.0495 ± 0.0017 | 0.277 ± 0.2 | 0.0514 ± 0.0015
NCCc1c[nH]cn1 [Histamine dihydrochloride] | 0.24 ± 0.012 | 0.2947 ± 0.0029 | 0.258 ± 0.0056 | 0.192 ± 0.019 | 0.192 ± 0.011 | 0.139 ± 0.003 | 0.303 ± 0.062 | 0.403 ± 0.011 | 0.193 ± 0.015 | 0.23 ± 0.0077 | 0.501 ± 0.067 | 0.42 ± 0.011 | 0.312 ± 0.0092
